KB-3-1 tox – KB-3-1 parental cell cytotoxicity. actives 1.4% (n = 400,000). Potency, µM (top dose mostly 46.1 µM), most hits filed as cytotoxic. KB-3-1 viability, CellTiter-Glo ATP luminescence, 72 h; note: % is set by controls: 0 for no effect and ±100 for the full control effect; nearly all actives have a fitted effect of over 60% in size
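Cells are dispensed, compounds pinned in, plates held at 37 °C for 72 h, then CellTiter-Glo is added and luminescence read after 10 minutes. Cell line: parental KB-3-1 in phenol-red-free DMEM, 10% FBS.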
SW480 rerep – DNA re-replication induction in SW480 cells; actives 1.8% (n = 340,000); AID 624297; SW480 DNA re-replication, Hoechst DNA content imaging, 48 h; Potency, µM (top dose mostly 46.1 µM), without a hit: at the top dose re-replication activation, actives largely listed as activators; note: % of control where 0% means no effect; nearly all actives have a fitted effect of over 55% in size
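First, 250 cells per well were seeded. Next, compound or vehicle (23 nL) was pinned in, plates sat 48 hr at 37 C. Finally Hoechst was added for 40 min before fluorescence scanning.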
HT1080-NT tox – kills 2HG-producing HT-1080-NT fibrosarcoma cells. AID 686970. actives 1.6% (n = 360,000). Potency, µM (doses to about 46.1 µM), without a hit: at the highest dose activity, negative = less viability, most hits filed as cytotoxic. HT-1080-NT fibrosarcoma viability, CellTiter-Glo ATP luminescence, 48 h;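 note: NT is the 2HG producing partner of a matched IDH1 knockdown line; 0% = DMSO-treated cells and -100% = media-only wells without cells; nearly all actives have a fitted effect of over 55% in size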
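Read-out is CellTiter-Glo luminescence after 10 minutes at room temperature, following 48 hours' compound treatment of HT-1080-NT cells (750 cells/well, RPMI, 5% FBS, 37 degrees C).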
HT1080 IDH1KD tx – HT-1080 IDH1 knockdown cell toxicity (counter line) | actives 2% (n = 360,000) | Potency, µM (doses to about 46.1 µM), for inactives: top-dose activity, negative = toxicity, hits mostly cytotoxic | HT-1080 IDH1 knockdown viability, ATP luminescence, 48 h;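 note: 0% = DMSO wells and -100% = cell-free medium wells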
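After a 2 h attachment period, IDH1KD HT-1080 cells took pin-transferred compound for 48 h at 37 °C; ATP-based luminescence after 10 min room-temperature reagent incubation reported viability.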
KB-V1 cytotox – KB-V1 MDR subline cytotoxicity; actives 3.4% (n = 400,000); KB-V1 MDR cells viability, CellTiter-Glo, 72 h; Potency, µM (doses to about 46.1 µM), hits mostly cytotoxic; note: % is set by controls: 0 for no effect and ±100 for the full control effect; nearly all actives have a fitted effect of over 60% in size
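Following 72 h at 37 degrees C with compound, KB-V1 cell viability was read by CellTiter-Glo luminescence, medium being phenol-red-free DMEM plus 10% FBS; concentration-response parameters came from normalized, curve-fitted qHTS data.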
MCF10A rerep – induces DNA re-replication in MCF 10a normal breast cells; Potency, µM (titrated, usually from 46.1 µM), without a hit: top-dose activity, positive = re-replication, actives largely listed as activators; actives 2.9% (n = 350,000); MCF 10A DNA re-replication, Hoechst nuclear intensity, 48 h; note: % of control where 0% means no effect; nearly all actives have a fitted effect of over 50% in size
The depositor's hits bear a star; i = inactive; ? = inconclusive; / = no result given; ! = a repeat was not active; [ ] = another dose, or the depositor's remark. Compounds with a hit are over-represented: about 8% of the library has one in this group of screens. Calls come from the whole dose curve; as a rule, active = well fitted curve in the direction sought with a large enough effect; inconclusive = small, poorly fitted or top-dose-only effect, or another doubt; inactive = no such curve, though single readings can be large; an effect the other way counts as inactive or inconclusive. Potency is the fitted concentration of half-maximal effect.

SMILES	KB-3-1 tox	SW480 rerep	HT1080-NT tox	HT1080 IDH1KD tx	KB-V1 cytotox	MCF10A rerep
Cc1cccc2c(=O)[nH]c3c(-c4nc(-c5ccc(Cl)cc5)cs4)c(O)cn3c12	i	/	/	/	i	/
Cc1ccccc1CSCc1nc2ccccc2[nH]1	i	3.1%	-5.9%	-3.3%	?	6.0%
CCOC(=O)C1CCCN(C(=O)CNS(=O)(=O)c2ccc(Br)s2)C1 (stereo not drawn)	i	0.9%	6.8%	-6.2%	20.6µM*	-2.8%
O=c1/c(=C\c2ccc3c(c2)OCO3)sc2n1CCCN=2	i	7.7%	1.0%	-3.9%	13µM*	11.3%
CCN(CC)CCC(=O)N1C/C(=C/c2ccccc2)C(=O)/C(=C\c2ccccc2)C1	i	?	?	2.91µM*	?	?
CCc1c(C)nc(Nc2nc(C)c3ccc(OC)cc3n2)[nH]c1=O	i	-0.2%	7.1%	-0.3%	i	3.4%
CC1CCCN(S(=O)(=O)c2ccc(C(=O)Nc3nnc(-c4ccccc4Cl)o3)cc2)C1 (stereo not drawn)	7.31µM*	?	-7.9%	?	?	?
CC(C)(C)C(=O)Nc1ccc2nc(SCCOc3ccccc3Cl)sc2c1	i	/	/	/	i	/
CCCCCCSc1cc(-c2nc3cc(C)ccn3c2NCCCC)ccc1OC	i	10.5%	25.9µM*	23.1µM*	20.6µM*!	?
CCCCCCCCn1c(N2CCN(c3cccc(Cl)c3)CC2)nc2c1c(=O)[nH]c(=O)n2C	i	7.8%	-4.2%	0.0%	13µM*	?
COc1ccc(-c2ocnc2C(=O)NCc2nn(-c3ccccc3)nc2C)cc1	i	-0.4%	?	16.4µM*	?	20.9%
Cc1ccc(C(CC(=O)Nc2cc(C)cc(C)c2)N2Cc3ccccc3C2=O)cc1 (stereo not drawn)	i	/	/	/	?	/
CCN(CC)c1ccc(NC(=O)Cn2cc3c(n2)CCCC3)c(C)c1	i	/	/	/	i	/
Cc1nc(-c2ccc(S(=O)(=O)Nc3ccc(C)c(N(C)C)c3)cc2)co1	18.4µM*	/	/	/	?	/
CC1(C)Cc2c(C#N)c(NCCN3CCOCC3)nc(-c3ccco3)c2CO1	i	17.1%	-2.3%	2.5%	i	23.1µM*
O=C(c1ccc(Br)cc1)c1cc(-c2ccccn2)c(N2CCOCC2)s1	i	16.7%	-2.3%	6.7%	4.11µM*	?
CC1CC(C(F)F)n2nc(C(=O)Nc3sc4c(c3C#N)CCC(C(C)(C)C)C4)nc2N1 (stereo not drawn)	16.4µM*	6.4%[9.22 µM]	4.4%	4.8%	?	?
Fc1ccc(-c2nc3n(n2)Cc2ccccc2-3)cc1	?	0.6%	25.9µM*	14.6µM*	?	13.9%
O=C(NCCOc1ccc2ccccc2c1)c1cncc(Br)c1	i	-0.5%	-4.8%	1.4%	i	-1.2%
Nc1c2c(nc3ccccc13)N(C1CCCCC1)CC2	i	?	?	-27.6%	?	13µM*
CCc1ccc(S(=O)(=O)c2c[nH]c3cc(OC)c(OC)cc3c2=O)cc1	i	/	/	/	i	/
COc1cc2ccccc2cc1C(=O)N1CCN(c2nc3c(C)cc(C)cc3s2)CC1	i	/	/	/	i	/
C[C@@]12C(=O)Nc3ccc(Cl)cc3C(=O)N1[C@H]1c3cc(Br)ccc3OC[C@@H]1[C@@H]2c1ccccc1	i	16.4µM*	-23.9%	-13.9%	i	1.3%
C/C(=N\NC(=O)C12CCC(C)(C(=O)O1)C2(C)C)c1ccccc1O (stereo not drawn)	?	3.66µM*	?	?	?	?
COc1ccc(/C=N/Nc2ccc([N+](=O)[O-])cc2)cc1O	?	16.4µM*	-27.5%	?	?	11.6µM*
SMILES	KB-3-1 tox	SW480 rerep	HT1080-NT tox	HT1080 IDH1KD tx	KB-V1 cytotox	MCF10A rerep
O=C(Nc1ccc(Br)cc1)c1cc(S(=O)(=O)NC2CCCC2)ccc1F	20.6µM*	/	/	/	?	/
CCOCc1c(C(=O)Nc2ccc3nc(N4CCOCC4)sc3c2)oc2ccccc12	?	1.5%	-2.2%	-9.5%	20.6µM*	?
CCCOc1ccc(C(=O)NNC(=S)NC(=O)c2ccco2)cc1	9.2µM*	-4.9%	?	23.1µM*	i	3.9%
Cc1ccc2cc(C#N)c(SCC(=O)N3CCCc4ccccc43)nc2c1	i	-3.2%	13.4%	16.9%	i	-7.2%
CCOC(=O)c1cnc2c(C)c(Cl)ccc2c1Nc1ccc(C)cc1C	i	/	/	/	i	/
Cc1c(-c2ccccc2)[nH]n2c(=O)c3c(nc12)CCCC3	i	?	9.5%	-2.0%	20.6µM*	6.3%
CCc1ccc(NC(=O)CSc2nc(C)c(C(=O)Nc3ccc(Cl)cc3)c(-c3ccc(OC)cc3)c2C#N)cc1	i	/	/	/	i	/
CC(C(=O)NCc1ccccc1F)n1ccc2cc(S(=O)(=O)N3CCCC3)ccc21 (stereo not drawn)	i	/	/	/	i	/
CCCc1nn(C)c(C(=O)Nc2ccc(Cl)cc2)c1Cl	i	-7.7%	-14.2%	2.9%	i	-1.2%
O=C(Nc1ccc(Cl)c(S(=O)(=O)N2CCOCC2)c1)c1ccc(OCC2CCCO2)cc1 (stereo not drawn)	?	-18.5%	18.4µM*	25.9µM*	i	18.4µM*
COc1cccc(S(=O)(=O)NCc2ccc(C(=O)Nc3ccc(Cl)cc3)cc2)c1	i	3.7%	-13.3%	-23.1%	?	0.0%
COc1ccc(SN=C2C(C)=CC(=O)C=C2C)cc1	i	?	-2.5%	1.0%	i	25.9µM*
CCOC(=O)c1ccc(CN(Cc2ccc(C)cc2)S(=O)(=O)c2cccc([N+](=O)[O-])c2)cc1	i	-2.7%	5.6%	9.8%	i	-21.4%
O=[N+]([O-])c1cc(C(F)(F)F)ccc1NCCNC(=S)Nc1ccc(Cl)cc1	i	?	17.8µM*	?	?	-1.2%
Cc1ccc(C(c2nnnn2Cc2ccccc2)N2CCN(Cc3ccncc3)CC2)cc1 (stereo not drawn)	i	/	/	/	i	/
CC(CC(=O)Nc1ccc(F)cc1)S(=O)(=O)c1cc2c3c(c1)CCN3C(=O)CC2 (stereo not drawn)	i	/	/	/	i	/
O=C(c1ccco1)N1CCN(C(=O)c2ccco2)C1=S	11.6µM*	5.8µM*	?	16.4µM*	16.4µM*	2.59µM*
O=C(N/N=C/c1cc(Br)ccc1OC(=O)c1ccc(Br)cc1)c1ccncc1	?	?	20.6µM*	?	i	10.1%
COc1cccc(CN(C)CC(=O)Nc2cc(S(=O)(=O)N3CCCC3)ccc2Cl)c1OC	?	8.5%	-6.7%	-2.9%	20.6µM*	?
